The text below walks through data of ChEMBL document CHEMBL3988442, “University of Dundee, Small-Polar-MMV Screening Library” (2021).

SMILES strings stand for the structures.

In this test the target is AMP-activated protein kinase, AMPK (Homo sapiens) (UniProt P54646+O43741+P54619+Q9UGJ0+Q9Y478+Q13131+Q9UGI9). Nature of the test: AMP-dependent Kinase enzyme assay. An in vitro enzyme assay that detects ADP turnover that is directly proportional to AMPK activity. This uses naive AMPK that is activated during the assay with MK-8722. Particulars: 30 µM. The arrangement: scale not given: direction of the effect not stated beside the values. The class given is functional.
With `O=C(NCCS(=O)(=O)N1CCN(c2ncccn2)CC1)C1CC1`, the Percent Effect was 1.52%. In the case of `CCN(CC)S(=O)(=O)NCC1COc2ccccc2O1` (centres undefined), the Percent Effect amounted to 8.6%. Take `CC(C)N(CCO)C(=O)c1cc(COc2ccc3c(c2)CCCC3)on1`: the Percent Effect is -2.41%. With `CSc1nccc(N2CCC(NCc3ccc4nsnc4c3)CC2)n1` the figure was 2.27%; with `Cc1ccc2nc(CN3CCCCC3CCN3CCOCC3)cn2c1` (centres undefined), 6.28%; with `Cc1ncsc1CCN(C)C(=O)CCc1nc2cccnc2n1C`, -7.17%. With `CN(C(=O)c1ccc(C#N)cc1)c1nnc(C2CCOC2)s1` (centres undefined) the figure was 11.3%; with `CCn1nc(C)c(C(=O)N2C[C@@H](CN(C)C)[C@@H](CO)C2)c1C`, -14.6%. On to `CNC(=O)c1sc2ncccc2c1C1CCN(C(=O)CCOC)C1` (centres undefined), for which the Percent Effect is 21.5%. In the case of `CSc1ccc(C)c(C(=O)Nc2c(C(N)=O)n[nH]c2C)c1`, the Percent Effect is 3.27%. With `CN(CCCc1cnn(C)c1)Cc1cc2n(n1)CCCNC2` the figure was -0.861%; with `CC(=O)N1CCCC1CCc1ccc(Cl)nn1` (centres undefined), 12.8%; with `NCCc1cc(N2CCOCC2)nc(NC2CC2)n1`, 3.97%. With `COc1ccc(C(=O)N2C[C@@H](O)[C@H](NCCc3ncccc3C)C2)cc1` the figure was -1.16%; with `NC(=O)COc1ccc(CN2CC[C@@]3(O)CCCC[C@H]3C2)cc1Cl`, 3.71%. Regarding `CCC[C@@H]1CN(c2cncc(C(=O)N3CCOCC3)n2)C[C@H]1N(C)C`, the Percent Effect was found to be 14.3%. With `CCNC(=O)NCc1ccc(-n2ccc(C(F)(F)F)n2)cc1` the figure was -2.79%. With `N[C@H]1CN(C(=O)c2ccc3[nH]c(=O)c(=O)[nH]c3c2)C[C@@H]1c1ccccc1`, the Percent Effect came to 3.24%. For the molecule `CNS(=O)(=O)CC(=O)NCc1cc2c(s1)CCCCC2`, the Percent Effect is -1.26%.
